Source: PubChem
KinaseGlo FLuc = Counterscreen for Luciferase (Kinase-Glo TM) Inhibition; Luciferin 4-monooxygenase (Photuris pensylvanica), Q27757; Kinase-Glo luciferase, ATP luminescence, 8 min; 200,000 tested, 0.28% active; Potency, µM (doses to about 38.3 µM), most hits filed as inhibitors; also: nearly all actives have a fitted effect of over 60% in size
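Luminescence was the read-out, taken after 8-minute incubation at ambient temperature. Luciferase turned over luciferin with 10 uM ATP in imidazole pH 7.2 buffer containing KCl, MgCl2, Tween 20 and BSA.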
RORgamma inh = qHTS for inhibitors of ROR gamma transcriptional activity | Nuclear receptor ROR-gamma (Mus musculus), P51450 | 310,000 tested, 5.4% active | AID 2551, 2010 | Drosophila S2 Gal4-RORgamma UAS-luciferase reporter, 20 h | Potency, µM (top dose mostly 53.6 µM), actives largely listed as inhibitors; also: nearly all actives have a fitted effect of over 60% in size
Target sequence (P51450 whole entry, looked up, the tested form may be a part): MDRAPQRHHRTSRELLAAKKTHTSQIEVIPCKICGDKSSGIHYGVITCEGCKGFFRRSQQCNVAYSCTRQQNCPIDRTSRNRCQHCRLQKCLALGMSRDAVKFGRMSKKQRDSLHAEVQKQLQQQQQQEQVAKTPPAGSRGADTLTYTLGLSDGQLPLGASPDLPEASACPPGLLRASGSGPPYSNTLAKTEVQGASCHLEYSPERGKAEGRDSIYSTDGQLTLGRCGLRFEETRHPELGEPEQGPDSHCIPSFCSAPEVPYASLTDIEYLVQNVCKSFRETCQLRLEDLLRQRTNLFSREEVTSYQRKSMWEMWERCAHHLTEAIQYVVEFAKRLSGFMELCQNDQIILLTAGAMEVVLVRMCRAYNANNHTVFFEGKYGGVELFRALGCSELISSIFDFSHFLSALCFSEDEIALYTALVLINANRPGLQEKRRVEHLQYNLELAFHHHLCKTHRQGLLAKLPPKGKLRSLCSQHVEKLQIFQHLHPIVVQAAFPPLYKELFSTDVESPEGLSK
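Stable Schneider cell line, Gal4 DNA-binding domain fused to ROR gamma, UAS-luciferase. Cmpd 1 hr RT → CuSO4 700 uM final → 20 hr RT → luciferase reagent 10 min → luminescence.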
VP16 counter = VP16 counterscreen qHTS for inhibitors of ROR gamma transcriptional activity. Drosophila S2 Gal4-VP16 UAS-luciferase, luminescence, 20 h. Potency, µM (series often up to 53.6 µM), hits mostly inhibitors. 310,000 tested, 3.5% active;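 also: Gal4-VP16 expression switched on by copper sulfate through the metallothionein promoter; nearly all actives have a fitted effect of over 50% in size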
Numbers stand for hits; - = inactive; ? = inconclusive; . = not tested or not shown; [ ] = remark or other dose. The list is not random: actives were taken first. Their share in the collection is about 6.4%. Calls follow the shape of the dose curve; as a rule, active = well fitted curve in the direction sought with a large enough effect; inconclusive = small, poorly fitted or top-dose-only effect, or another doubt; inactive = no such curve, though single readings can be large; an effect the other way counts as inactive or inconclusive.

SMILES	KinaseGlo FLuc	RORgamma inh	VP16 counter
COc1cc(C(=O)NC(=S)Nc2ccccc2N2CCCC2)cc(OC)c1OC	.	4.5µM	4µM
CCCc1c(C(=O)N/N=C/c2ccc(C)s2)nnn1-c1nonc1N	.	1µM	2.82µM
O=Nc1[nH]c(=O)c(/C=C(\O)c2ccccc2)nc1NO	.	-	-
CC(C)c1nnc(NC(=O)CC(=O)Nc2ccccc2C(=O)O)s1	-	11µM	?
CCOC(=O)c1csc(Nc2nc3ccc(F)cc3s2)n1	-	7.9µM	?
CC1Sc2ccc(S(=O)(=O)CCC(=O)NCc3ccc(Cl)cc3)cc2NC1=O (stereo not drawn)	.	-	-
Cc1cccc(NC(=S)N2CCN(C(=O)c3ccco3)CC2)c1	.	-	-
CC(=O)Nc1ccc(NC2=Nc3ccccc3N3C2=Nc2c(c(C)nn2-c2ccccc2)C3c2ccccc2)cc1 (stereo not drawn)	-	0.089µM	0.89µM
COc1cccc(C(=O)NN=C2CCCC2)c1	.	-	-
COc1cccc(/C=C/C(=O)Nc2ccc3nc4n(c(=O)c3c2)CCCC4)c1OC	.	-	?
COC(=O)C1=C(C(=O)OC)[C@@H]2N(Cc3ccccc3)c3ccccc3[C@@]23C[C@@H](C(=O)OC)N(S(=O)(=O)c2ccc(C)cc2)C3=N1	-[7.66 µM]	.	.
CC1CC(C)(C)NC(=S)N1CCC(=O)NCc1ccc(Cl)cc1 (stereo not drawn)	-	?	-
Cc1nnsc1C(=O)NNS(=O)(=O)c1cc(C(F)(F)F)cc(C(F)(F)F)c1	.	11µM	-
CC(=O)c1cccc(NC(=O)CCC(=O)Oc2ccc(C)cc2)c1	.	-	-
CC(c1cccs1)N(Cc1ccco1)C(=S)Nc1ccc(F)c(Cl)c1 (stereo not drawn)	-	?	?
COc1cc(NC(=S)NC(=O)c2c(OC)cccc2OC)ccc1NC(=O)c1cccs1	-	?	-
Cn1c(=O)c2c(ncn2CC(O)CNc2cccc(Cl)c2)n(C)c1=O (stereo not drawn)	-	?	-
CCCC(NC(=O)CCc1c(C)c2cc3c4c(oc3c(C)c2oc1=O)CCCC4)C(=O)O (stereo not drawn)	.	0.79µM	-
CCOc1cccc(C(=O)N/N=C/c2coc3ccccc3c2=O)c1	.	-	-
Cc1cc(C)c(S(=O)(=O)c2ccccc2)c(N2CCOCC2)n1	-	-	-
COc1ccc(Nc2nc(Nc3ccc(OC)cc3)nc(-n3[nH]c(=O)c(C)c3C)n2)cc1	-	1.3µM	4µM
O=C(COc1ccc2ccccc2c1)Nc1nc2ccccc2[nH]1	-	?	?
Cc1ccc(/C=C2/N=C(c3ccccc3)NNC2=O)cc1	.	-	-
Cc1ccccc1NC(=S)NC(=O)COc1ccccc1C	.	13µM	?
CCn1cc(C(=O)N2CCCC2)c(=O)c2cc(S(=O)(=O)N3CCC(C)CC3)ccc21	.	-	-
SMILES	KinaseGlo FLuc	RORgamma inh	VP16 counter
COc1ccc(/C(N)=N/OC(=O)c2ccco2)cc1	-	7.9µM	10µM
CN(C)c1ccc(/C=N\NC(=O)c2cccc3cc[nH]c23)cc1	.	7.94µM	?
Cn1c(SCC(=O)N2CCCC2)nnc1-c1cnccn1	-	-	-
CCOC(=O)c1c(-c2ccc(C)cc2)csc1NC1=NS(=O)(=O)c2ccccc21	-	-	-
CC(C)CNC(=O)NC1C(NC(=O)NCC(C)C)N(C)C(=O)N1C (stereo not drawn)	-	-	-
Cc1ccc(N=Nc2c(N)nn(-c3ccccc3)c2N)cc1	-	-	-
CCOC(=O)c1c(NC(=O)CN2CCOCC2)sc2c1CCCC2	-	-	-
N=c1c(-c2nc3ccccc3[nH]2)cc(C(=O)c2ccco2)nn1-c1ccccc1	-	2.8µM	5µM
Cc1ccc(/C=N/NC(=O)Cc2ccc(O)cc2)s1	.	-	-
Cc1c(N=Cc2nc3ccccc3n2C)c(=O)n(-c2ccccc2)n1C	11µM	-	-
C=C(C)CC(C)(C)C	.	-	-
CCOCCCNC(=O)c1c(C)c(C(=O)OCC)n(C)c1C	-	-	-
CCCCCN=Cc1c(C)[nH]n(-c2nc3ccccc3s2)c1=O	?	10µM	?
CCOC(=O)N1CCN(Cc2ccccc2Cl)CC1	-	-	-
CCNC(=S)NN=C1c2ccccc2-c2ccccc21	-	1.8µM	3.2µM
CCOc1ccc(/C=C/c2[nH]c(=O)[nH]c(=O)c2[N+](=O)[O-])cc1	.	-[1.91 µM]	-
COc1ccc(C(=O)NC(C)CCCC(C)(C)O)cc1OC1CCN(C(C)=O)CC1 (stereo not drawn)	.	-	-
Cc1ccc(Sc2nnc(Cc3ccccc3)c3ccccc23)cc1	-	12.6µM	?
